The full list was thinned out, with hits kept by preference.
ST2 inh = blocks human ST2 binding to IL-33 | AID 1259354 | inhibition, % for hits at 17 µM | 78,000 tested, 2.3% active | AlphaLISA ST2-Fc/biotin-IL-33 interaction, 1 h | Q01638; in the data active = inhibition above about 30%
Target sequence (Q01638 whole entry, looked up): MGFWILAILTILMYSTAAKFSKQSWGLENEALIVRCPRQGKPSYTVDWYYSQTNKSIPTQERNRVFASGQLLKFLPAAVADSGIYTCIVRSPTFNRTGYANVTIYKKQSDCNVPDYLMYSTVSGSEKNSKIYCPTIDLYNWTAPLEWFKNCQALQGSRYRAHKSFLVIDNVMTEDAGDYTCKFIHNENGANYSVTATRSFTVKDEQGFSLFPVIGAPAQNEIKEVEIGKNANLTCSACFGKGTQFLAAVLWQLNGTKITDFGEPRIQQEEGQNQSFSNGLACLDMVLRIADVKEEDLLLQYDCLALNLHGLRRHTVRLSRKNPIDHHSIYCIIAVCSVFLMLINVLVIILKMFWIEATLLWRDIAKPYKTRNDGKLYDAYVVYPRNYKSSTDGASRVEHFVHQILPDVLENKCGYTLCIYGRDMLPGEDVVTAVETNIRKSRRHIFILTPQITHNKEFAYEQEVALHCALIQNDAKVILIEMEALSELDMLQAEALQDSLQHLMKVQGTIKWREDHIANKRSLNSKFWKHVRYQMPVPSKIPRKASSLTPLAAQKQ
* = called active by the depositor; i = inactive; ! = not active in a repeat.

SMILES	ST2 inh
CCN(CC)c1ccc(N)c(C)c1	53%*
CCN(CC)c1ccc(CNc2ccc3c(c2)ncn3C)cc1	50%*!
Cc1cccc(NS(=O)(=O)c2ccc(F)cc2)c1	i
CCc1nnc(NC(=O)CSc2ncn[nH]2)s1	i
Cc1ccc(Cn2cc(CCC(=O)O)c3ccccc32)cc1	i
O=c1cc(-c2ccc(O)cc2)oc2c(C3OCC(O)C(O)C3O)c(O)c(C3OC(CO)C(O)C(O)C3O)c(O)c12 (centres undefined)	i
COc1cccc(-c2cc(C(=O)NCC3(C)CC(C)=NO3)[nH]n2)c1 (centres undefined)	i
COc1ccccc1/C=C1N=C(/C=C/c2ccccc2OC)OC\1=O	37%*
COc1ccc(-c2cc(C(F)(F)F)nc(NCc3ccccc3)n2)cc1OC	i
O=C(c1cc2ncccn2n1)N1CC[C@@H](c2ccc3c(c2)OCO3)[C@H](O)C1	i
OCCC1CN(c2nc(-c3ccncc3)nc3c2CCNCC3)CCO1 (centres undefined)	i
Cc1onc(-c2ccccc2)c1C(=O)Nc1cccc(NC(=O)c2c(-c3ccccc3)noc2C)n1	i
COc1ccc(S(=O)(=O)NC[C@H]2O[C@@H](CO)[C@@H](O)[C@H]2N2CCN(c3ccccc3OC)CC2)cc1	i
COc1cc2c(cc1-c1[nH]cnc1-c1ccccc1)OCCCO2	i
Cc1nc2c(ccc3nc(NC(=O)c4ccc(C#N)cc4)sc32)s1	35%*
Cn1c(=O)cc2c3c(c(N4CCCCC4)ccc31)C(=O)c1ccccc1-2	44%*
Cn1ccnc1CN1CCCC(CCC(=O)NCc2ccccc2Cl)C1 (centres undefined)	i
Cc1ccc(C(=O)N2CCCCC2)cc1C	i
CC(C)c1nccc(CN(C)Cc2ncc[nH]2)n1	i
COc1cc(-c2oc(-c3ccc(O)c(OC)c3)c(C)c2C)ccc1O	i
CCOC(=O)c1c(C)n(CC)c2ccc(OC(=O)COc3ccc(Cl)cc3)cc12	i
Cc1ccc(C(=O)N[C@H]2CO[C@H]3[C@@H]2OC[C@@H]3n2nnnc2-c2ccc(N(C)C)cc2)cc1	i
COc1ccc(NC(=O)CC2CCCCC2)c(OC)c1	i
O=C1C(=O)N(CCc2ccccc2)C(c2ccc(Cl)cc2)C1=C(O)c1ccccc1 (centres undefined)	i
Cn1c(=O)c2c(nc(NCc3ccco3)n2Cc2ccc(Cl)c(Cl)c2)n(C)c1=O	i
SMILES	ST2 inh
O=C(CCS(=O)(=O)c1cccc2cccnc12)Nc1ccc(F)cc1	i
COc1ccc(C2C(C#N)=C(N)Oc3n[nH]c(C)c32)cc1COc1ccccc1C (centres undefined)	i
COc1ccc(CN2CC3CC4CC2C[C@@H](C4)C3)cc1C(=O)O	i
COC(=O)[C@@H]1Cc2ncn(C(C)C)c2CN1S(=O)(=O)c1ccc(C#N)cc1	35%*
O=C(NCc1ccc(Cl)cc1)C(=O)Nc1ccc([N+](=O)[O-])cc1	i
COc1ccccc1-c1ccnc(-n2ncc(C(=O)NC(c3ccncc3)c3ccc(C)cc3)c2C)n1 (centres undefined)	i
COc1ccc(-c2c(C#N)c(N)nc3c2CCCCC3)c(OC)c1	i
CCn1c(C)csc1=NC(=O)c1ccccc1O	i
CSCCC1CC(=O)Nc2n[nH]c(C3CCC3)c21 (centres undefined)	i
CC(=O)N1c2c(cc(Br)cc2S(=O)(=O)N2CCC(C)CC2)CC1C (centres undefined)	i
COc1ccc(OC)c(/C=C2\C(=O)N(c3ccc(Cl)c(C(=O)O)c3)N=C2C)c1	i
Cc1ccccc1N1CCN(Cc2ccco2)CC1	i
CCOC(=O)C(Cc1ccc(O)cc1)NC1=CC(=O)C(=O)c2ccccc21 (centres undefined)	i
Cn1c(=O)n(C)c2cc(N=Cc3cccc([N+](=O)[O-])c3)ccc21	i
O=S(=O)(N=C(c1ccccc1F)N1CCOCC1)c1ccccc1	i
CN(CCCCN1CCOCC1)c1nc2nonc2nc1N1CCCC1	i
CN1C[C@@H](NC(=O)c2ccc3c(c2)OCO3)C[C@H]1c1nc(-c2cccnc2)no1	i
C=CCOc1nc2c(c(=O)n(C)c(=O)n2C)n1C	i
CCOc1ccc(Sc2cc(C(=O)NCC3CCCO3)c3ccccc3n2)cc1 (centres undefined)	i
Cc1cccc(NC(=O)c2ccc([N+](=O)[O-])cc2)c1C	i
CCn1nc(-c2ccccn2)nc2c(=O)n(C)c(=O)nc1-2	i
CC1=CC(C)(C)N(C(=O)CN2C(=O)c3ccccc3C2=O)c2ccccc21	i
O=C(O)c1[nH]c2ccccc2c1CC(=O)N1CCCCCC1	i
COc1ccccc1CC(=O)Nc1nc(-c2ccccc2)cs1	i
CC(C)CC(C(=O)Nc1cccc(Cl)c1)N1C(=O)c2ccccc2C1=O (centres undefined)	i
SMILES	ST2 inh
CN1[C@H]2CC[C@@H]1CN(C(=O)NCCc1ccccc1)CC2	i
CC(=O)Nc1ccc2cccccc1-2	56%*
COc1ccc2cc3cc(C(=O)NCCCN4CCN(Cc5ccccc5)CC4)oc3nc2c1	i
CCc1c(-c2ccccc2)nc2ccccc2c1C(=O)O	i
Cc1ccc(NC(=O)c2cc3c(=O)n4ccccc4nc3n2C)cc1	i
CCN1CCN(c2nc3c(c(=O)n(C)c(=O)n3C)n2Cc2ccccc2)CC1	i
CSc1ccc(CNC(=O)C2CCC(=O)N(CCN3CCOCC3)C2)cc1 (centres undefined)	i
O=C(O)c1ccccc1N1C(=O)C2C3CC(C(Br)C3Br)C2C1=O (centres undefined)	i
CC(=O)NC(c1ccc(Cl)cc1Cl)c1ccc2cccnc2c1O (centres undefined)	i
CCCN1CCC[C@H]1c1nc(-c2ccc(N(C)C)nc2)no1	i
CCCOc1ccccc1C1NC(=O)NC(CC)=C1[N+](=O)[O-] (centres undefined)	i
COc1ccc(-c2cc(=O)c3cc(Br)ccc3o2)cc1OC	31%*
O=C(CSc1ncn[nH]1)Nc1cc(C(F)(F)F)ccc1Cl	i
O=C(Cc1ccccc1)N1CCN=C1SCc1c(F)cccc1Cl	i
CC1C(=O)C(C)C(c2ccccc2O)NC1c1ccccc1O (centres undefined)	i
O=C(CN1CCN(Cc2ccc(F)cc2)C1=O)NCc1ccc(Cl)cc1	i
O=C(c1ccc(F)cc1)N1CCN=C1SCc1ccccc1F	i
Cc1cc2n(c1)CCn1c(C)ccc1-2	63%*
O=C1C(Nc2ccc(O)cc2)=CC(=NS(=O)(=O)c2cccs2)c2ccccc21	88%*
NC(=O)C1CCCN(S(=O)(=O)c2ccc(F)cc2)C1 (centres undefined)	i
O=C(CC(c1ccccc1)c1ccccc1Cl)N1CCC(N2CCCC2)CC1 (centres undefined)	i
CC1(C)CC(=O)C(C(C2=C(O)CC(C)(C)CC2=O)c2cccc(O)c2)C(=O)C1 (centres undefined)	i
O=S(=O)(Nc1cnc2ccccc2c1)c1ccc(F)cc1	i
COc1ccc(-c2nc(-c3cccc([N+](=O)[O-])c3)no2)cc1	i
COc1cc(/C=C2\C(=O)N(c3ccc(Cl)c(C(=O)O)c3)N=C2C)cc(OC)c1OC	56%*
SMILES	ST2 inh
Cc1cc(C(F)(F)F)c(C#N)c(SCC(=O)c2ccc([N+](=O)[O-])cc2)n1	60%*
O=C(CCCn1c(=O)c2sccc2n(Cc2ccccc2F)c1=O)NCc1ccco1	i
CCc1ncc(C(=O)N2CCC(N(C)Cc3ccccc3)CC2)cn1	i
O=C(c1ccccc1Cl)N1CCN(c2ccccc2)CC1	i
O=C(Nc1ccc(Oc2ccccc2)cc1)O[C@@H]1CO[C@H]2[C@@H]1OC[C@@H]2Nc1nccc(-c2cccs2)n1	34%*
CC(C)Cc1ccc(S(=O)(=O)NC2CCCCC2C)cc1 (centres undefined)	i
